Measured values reported in ChEMBL document CHEMBL5308504, “Tm Shift (DSF) assay results for EUbOPEN Chemogenomics Library” (2023).
Values joined by “and” are separate entries in the source; they are usually repeats but may differ in a detail not shown here. Equal values may be shown once.

Target: Bromodomain-containing protein 4 (Homo sapiens) (UniProt O60885)
Details: Compound concentration 20.0 uM, Protein concentration 2.0 uM, Result type QC Liability

Q: With `CC(C)(C)c1cnc(CSc2cnc(NC(=O)C3CCN(CC(=O)NCCOCCOCCOCCNc4cccc5c4C(=O)N(C4CCC(=O)NC4=O)C5=O)CC3)s2)o1` (configuration not stated) as the compound, how does the ΔTm read?
A: -1.66 °C

Q: `Cc1c(CN2CCC3(CC2)CN(c2ncnc4sc(CC(F)(F)F)cc24)C3)ccc2c1cc(C#N)n2CC(N)=O` was tested. Which ΔTm did it give?
A: 1.17 °C

Q: `Cc1c(CCC(=O)O)cccc1NC(=O)[C@@H](c1ccc(-c2cncc(Cl)c2)c(F)c1)C1CCCC1` was tested. Which ΔTm did it give?
A: 0.73 °C

Target: T1, Transcription intermediary factor 1-alpha (Homo sapiens) (UniProt O15164)
T1 sequence (whole entry): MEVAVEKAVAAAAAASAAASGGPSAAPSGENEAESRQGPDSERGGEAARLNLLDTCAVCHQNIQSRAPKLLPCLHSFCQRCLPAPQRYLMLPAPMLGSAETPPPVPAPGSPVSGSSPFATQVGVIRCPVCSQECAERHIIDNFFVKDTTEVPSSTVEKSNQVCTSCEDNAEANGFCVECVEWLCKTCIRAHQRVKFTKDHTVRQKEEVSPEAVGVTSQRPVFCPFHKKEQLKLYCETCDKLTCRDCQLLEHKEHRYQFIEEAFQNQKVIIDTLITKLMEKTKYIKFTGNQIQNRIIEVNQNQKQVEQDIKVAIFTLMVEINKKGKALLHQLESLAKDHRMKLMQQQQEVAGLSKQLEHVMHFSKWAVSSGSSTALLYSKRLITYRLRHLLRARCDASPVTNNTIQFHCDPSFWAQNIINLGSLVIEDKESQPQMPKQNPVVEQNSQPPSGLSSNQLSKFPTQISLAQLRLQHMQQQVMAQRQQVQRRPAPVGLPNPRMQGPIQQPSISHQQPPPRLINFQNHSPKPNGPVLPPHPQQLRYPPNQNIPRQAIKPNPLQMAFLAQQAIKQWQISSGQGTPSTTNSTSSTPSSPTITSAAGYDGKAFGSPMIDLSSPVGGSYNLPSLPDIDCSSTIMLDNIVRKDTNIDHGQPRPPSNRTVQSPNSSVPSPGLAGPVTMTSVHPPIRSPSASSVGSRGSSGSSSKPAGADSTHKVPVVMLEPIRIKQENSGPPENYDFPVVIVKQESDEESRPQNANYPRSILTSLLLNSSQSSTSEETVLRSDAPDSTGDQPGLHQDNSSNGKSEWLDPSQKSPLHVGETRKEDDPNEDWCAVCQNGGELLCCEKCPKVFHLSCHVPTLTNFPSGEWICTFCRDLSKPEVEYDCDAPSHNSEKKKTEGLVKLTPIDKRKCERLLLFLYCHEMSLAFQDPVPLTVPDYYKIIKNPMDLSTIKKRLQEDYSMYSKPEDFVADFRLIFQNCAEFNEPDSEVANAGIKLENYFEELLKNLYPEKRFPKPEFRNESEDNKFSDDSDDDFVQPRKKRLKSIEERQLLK
Details: Compound concentration 20.0 uM, Protein concentration 2.0 uM, Result type QC Liability

Q: With `COc1cc(C(=O)NCCOCCOCCOCC(=O)N[C@H](C(=O)N2C[C@H](O)C[C@H]2C(=O)NCc2ccc(-c3scnc3C)cc2)C(C)(C)C)ccc1Nc1ncc(C(F)(F)F)c(Oc2cccc3c2C(=O)CC3)n1` as the compound, how does the ΔTm read?
A: 2.06 °C

Q: `Cc1nc(Nc2cnn(C3CCNCC3)c2)nc2c1N(C)C(=O)c1cc3ccccc3cc1N2C` was tested. Which ΔTm did it give?
A: -2.83 °C

Q: How did the ΔTm turn out when `CSc1nc2c(c(=O)n(C)c(=O)n2C)n1C` was run?
A: -0.92 °C

Q: How did the ΔTm turn out when `CCOC(=O)CS(=O)(=O)c1ccc([C@@H](CO)NC(=O)c2cc3c(Cl)c(Cl)c(C)cc3n2C)cc1` was run?
A: -0.06 °C

Q: `CC(C)(O)CNC(=O)N1C(=O)N(c2cccc(C(F)(F)F)c2)C2=C(C(=O)CC2)[C@@H]1c1ccc(C#N)cc1` was tested. Which ΔTm did it give?
A: 0.83 °C

Q: With `Cc1cc(OC2CCS(=O)(=O)CC2)cc(C)c1-c1cccc(COc2ccc(CCC(=O)O)c(F)c2)c1` as the compound, how does the ΔTm read?
A: -3.73 °C

Q: How did the ΔTm turn out when `CC(C)(O)c1cn(-c2ccc(-c3cccc(S(C)(=O)=O)c3)cc2)c(C(C)(C)c2ccccc2Cl)n1` was run?
A: -3.39 °C

Q: Which ΔTm does the source give for `CSc1ccc(C[C@@H](C)C(=O)O)cc1Nc1nc(N2CC[C@H](N(C)C)C2)cc(C(F)F)c1C#N` here?
A: 0.57 °C

Q: How did the ΔTm turn out when `C[C@H]1CN(C2COC2)CCN1c1ccc(Nc2cc(-c3ccnc(N4CCn5c(cc6c5CC(C)(C)C6)C4=O)c3CO)cn(C)c2=O)nc1` was run?
A: 0.42 °C

Q: For `Cc1cc2c(-c3ccco3)cnc(N[C@H]3CCN(C)C[C@@H]3C(=O)NC3CCCCC3)c2[nH]c1=O`, which ΔTm is on record?
A: -2.71 °C

Q: For `N[C@@H]1CCCN(c2c(/C=C3\SC(=O)NC3=O)cccc2-c2ccccc2)C1`, which ΔTm is on record?
A: -2.28 °C

Q: Which ΔTm does the source give for `Cc1c(N2CCCC2)nc2ccc(Br)cc2c1C(=O)NC[C@H](CCC(=O)O)c1ccccc1Cl` here?
A: 0.3 °C and -2.24 °C

Q: With `O=C1COc2cc(C(=O)N(Cc3ccc(C(=O)Nc4ccncn4)cc3)C3CC3)ccc2N1` as the compound, how does the ΔTm read?
A: -2.92 °C

Q: How did the ΔTm turn out when `O=C(Nc1cccc(Nc2nccc(Nc3cccc(C(F)(F)F)c3)n2)c1)C1CC1` was run?
A: 1.03 °C

Q: For `Nc1ncc2c(n1)-c1c([nH]c3ccc(C4CC4)cc13)CCCC2`, which ΔTm is on record?
A: -1.92 °C

Q: With `Cc1sc(C(=O)c2cncnc2N[C@@H]2C[C@H](COS(N)(=O)=O)[C@@H](O)C2)cc1[C@@H]1NCCc2ccc(Cl)cc21` as the compound, how does the ΔTm read?
A: -0.84 °C

Q: With `CC(C)C[C@H](NC(=O)[C@@H](O)[C@H](N)Cc1ccccc1)C(=O)O` as the compound, how does the ΔTm read?
A: -0.82 °C

Q: `CC(C)S(=O)(=O)c1ccccc1Nc1nc(N[C@@H]2CCCN(CCCCCCCNC(=O)COc3cccc4c3C(=O)N(C3CCC(=O)NC3=O)C4=O)C2)ncc1Cl` (some centres not stated) was tested. Which ΔTm did it give?
A: 0 °C

Q: For `COC(=O)c1sccc1S(=O)(=O)Nc1ccc(Nc2ccccc2)cc1OC`, which ΔTm is on record?
A: 0.59 °C

Q: `C=C(F)C(=O)N1CCN(c2nc(OC[C@@H]3CCCN3C)nc3c2CCN(c2cccc4cccc(Cl)c24)C3)C[C@@H]1CC#N` was tested. Which ΔTm did it give?
A: -0.78 °C

Q: `C[C@]12CC[C@@H]3c4ccc(O)cc4CC[C@H]3[C@@H]1C[C@H]1OC(=O)C[C@]12O` was tested. Which ΔTm did it give?
A: 0.49 °C

Q: `CN(C)C(=O)Cn1cc(-c2ccc(-c3cncc4ccccc34)cc2)cn1` was tested. Which ΔTm did it give?
A: 0.13 °C

Q: `CC(C)Oc1ccc(Cc2ccc(NC3=NCCN3)cc2)cc1` was tested. Which ΔTm did it give?
A: -0.24 °C

Q: How did the ΔTm turn out when `Cc1cc(Cn2c(N3CC4(CNC4)C3)nc3cc(Cl)cc(N4CCN(C)CC4)c32)cc(C)c1F` was run?
A: 0.27 °C

Q: For `CN1CCC(F)(Cn2cnc(-c3ccc(F)cn3)c2-c2ccnc3[nH]ccc23)CC1`, which ΔTm is on record?
A: -2.99 °C

Q: With `CNC(=O)c1cccc(-c2ccc3c(N4CCOC[C@@H]4C)nc(N4CCOC[C@@H]4C)nc3n2)c1` as the compound, how does the ΔTm read?
A: -1.47 °C

Q: For `Cn1ccc(Cn2cnc(-c3ccc(F)cc3)c2-c2ccnc3[nH]ccc23)n1`, which ΔTm is on record?
A: -3.2 °C

Q: With `O=C(O)Cc1ccc(CCNS(=O)(=O)c2ccc(Cl)cc2)cc1` as the compound, how does the ΔTm read?
A: -0.53 °C

Q: `CC(C)(C)C(=O)NCc1ccc(Cl)c(C(=O)Nc2ncc[nH]2)c1` was tested. Which ΔTm did it give?
A: -0.67 °C

Q: For `CCS(=O)(=O)c1cc2cc(C[C@](O)(CC(C)(C)c3ccc(F)cc3C(N)=O)C(F)(F)F)[nH]c2cn1`, which ΔTm is on record?
A: 0.37 °C

Q: With `COc1ccccc1-c1cc(Nc2cccc(CS(N)(=O)=O)c2)ncn1` as the compound, how does the ΔTm read?
A: -0.57 °C

Q: `COc1cc(O)c(C(CC(=O)N2C[C@H](C)C[C@H](C)C2)c2ccc3c(c2)OCO3)c(OC)c1` (some centres not stated) was tested. Which ΔTm did it give?
A: -3.38 °C

Q: For `CN(C)C(=O)c1cc2cnc(Nc3ccc(N4CCN(CCCCNC(=O)COc5cccc6c5C(=O)N(C5CCC(=O)NC5=O)C6=O)CC4)cn3)nc2n1C1CCCC1` (configuration not stated), which ΔTm is on record?
A: -1.79 °C

Q: How did the ΔTm turn out when `Cc1ccc(NS(=O)(=O)c2ccc3c(c2)C2C=CCC2C(c2ccc(C(=O)O)cc2)N3)cc1C` (configuration not stated) was run?
A: -2.63 °C

Q: With `CCC(=O)N[C@@H]1CC[C@H](C(=O)N(C)c2ccc(-c3nc4ccccc4o3)cc2)C1` as the compound, how does the ΔTm read?
A: 0.25 °C

Q: With `Cc1csc(S(=O)(=O)N(CC(C)C)c2cc3c(cc2OCc2ccc(C(=O)O)cc2)CCC3)n1` as the compound, how does the ΔTm read?
A: -0.15 °C

Q: How did the ΔTm turn out when `CC(C)(C)c1cnc(CSc2cnc(NC(=O)C3CCN(CC(=O)NCCOCCOCCOCCNc4cccc5c4C(=O)N(C4CCC(=O)NC4=O)C5=O)CC3)s2)o1` (configuration not stated) was run?
A: -1.74 °C

Q: How did the ΔTm turn out when `Cc1c(CN2CCC3(CC2)CN(c2ncnc4sc(CC(F)(F)F)cc24)C3)ccc2c1cc(C#N)n2CC(N)=O` was run?
A: 0.7 °C

Q: With `Cc1c(CCC(=O)O)cccc1NC(=O)[C@@H](c1ccc(-c2cncc(Cl)c2)c(F)c1)C1CCCC1` as the compound, how does the ΔTm read?
A: 0.32 °C
